In publication PMC7862700, “An all-to-all approach to the identification of sequence-specific readers for epigenetic DNA modifications on cytosine” one finds binding signal data, which are given here for 1 sequence.

Holding throughout (experiment): DAPPL (digital affinity profiling via proximity ligation, sequencing); 10 mM Tris-HCl pH 7.5, 50 mM NaCl, 1 mM DTT, 4% glycerol, room temperature, 30 min; GST-TFs on glutathione beads, 16-mer random dsDNA library, 0.1% formaldehyde crosslink after washing; high values mean tight binding
For assay [1], the target named is T1, FEV (Homo sapiens, UniProt Q99581 1-238).
T1 sequence: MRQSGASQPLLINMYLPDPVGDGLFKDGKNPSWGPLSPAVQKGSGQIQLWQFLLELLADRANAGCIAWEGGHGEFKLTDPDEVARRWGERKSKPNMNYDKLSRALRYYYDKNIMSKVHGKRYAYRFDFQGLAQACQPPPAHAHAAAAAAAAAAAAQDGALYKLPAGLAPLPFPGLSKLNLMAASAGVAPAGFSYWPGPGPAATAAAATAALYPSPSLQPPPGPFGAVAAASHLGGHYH
Conditions: protein: recombinant; tags: N-terminal GST; dsDNA, one strand shown. The method, boiled down:
(§1)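 A tag-only sample was pooled with DNA-barcoded human transcription factors that had been expressed in yeast as GST fusions and captured on glutathione beads. The pools were incubated for 30 min at room temperature with 200 nmole of a random double-stranded 16-mer DNA library in Tris/NaCl/DTT/glycerol buffer, then washed, crosslinked with 0.1% formaldehyde, proximity-ligated (BsaI/T4 ligase, 1 h, 37 °C), PCR-amplified and sequenced on an Illumina NextSeq500. Binding signal is each hexamer's read frequency for a factor divided by its frequency for the tag-only sample.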

For assay [2], the target named is ETV5 (Homo sapiens, UniProt P41161 1-510). Conditions: protein: recombinant; tags: N-terminal GST; dsDNA, one strand shown. Summed up:
as §1

Assay [3] addresses HSF1 (Homo sapiens, UniProt Q00613 1-529). Conditions: protein: recombinant; tags: N-terminal GST; chain copies: 3; dsDNA, one strand shown. The method, boiled down:
as §1

In assay [4] the target is T2, SPIC (Homo sapiens, UniProt Q8N5J4 1-248).
T2 sequence: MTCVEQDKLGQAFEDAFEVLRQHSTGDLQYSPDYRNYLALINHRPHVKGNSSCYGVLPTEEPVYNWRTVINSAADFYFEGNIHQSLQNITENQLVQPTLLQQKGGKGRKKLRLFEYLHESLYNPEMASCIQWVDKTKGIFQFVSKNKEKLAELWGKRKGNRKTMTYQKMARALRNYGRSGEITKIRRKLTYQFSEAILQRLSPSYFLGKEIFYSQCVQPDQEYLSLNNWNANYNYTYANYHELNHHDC
The following applies: protein: recombinant; tags: N-terminal GST; dsDNA, one strand shown. Summed up:
as §1

The target in assay [5] is ELF4 (Homo sapiens, UniProt Q99607 1-663). The following applies: protein: recombinant; tags: N-terminal GST; dsDNA, one strand shown. The method, boiled down: as §1
ELF4, sequence (Q99607 whole entry): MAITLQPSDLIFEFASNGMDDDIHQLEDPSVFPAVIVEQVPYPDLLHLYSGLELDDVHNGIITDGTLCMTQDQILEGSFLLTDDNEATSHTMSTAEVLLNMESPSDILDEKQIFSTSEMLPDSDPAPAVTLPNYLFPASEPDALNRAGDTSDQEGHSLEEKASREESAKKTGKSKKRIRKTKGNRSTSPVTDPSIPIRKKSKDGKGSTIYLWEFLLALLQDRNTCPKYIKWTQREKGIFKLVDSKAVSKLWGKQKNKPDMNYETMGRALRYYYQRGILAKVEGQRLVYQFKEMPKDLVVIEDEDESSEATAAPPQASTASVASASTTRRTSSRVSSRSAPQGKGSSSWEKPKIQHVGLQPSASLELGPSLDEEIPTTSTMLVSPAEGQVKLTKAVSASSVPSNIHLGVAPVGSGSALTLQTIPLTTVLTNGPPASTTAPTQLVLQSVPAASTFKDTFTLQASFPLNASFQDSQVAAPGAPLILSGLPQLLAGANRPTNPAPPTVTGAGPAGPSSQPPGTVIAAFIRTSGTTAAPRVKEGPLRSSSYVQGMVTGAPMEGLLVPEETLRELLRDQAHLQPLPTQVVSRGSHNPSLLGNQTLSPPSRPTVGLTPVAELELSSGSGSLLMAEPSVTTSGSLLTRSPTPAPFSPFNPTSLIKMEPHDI
For assay [6], the target named is T3, ELK4 (Homo sapiens, UniProt P28324-2 1-405).
T3 sequence: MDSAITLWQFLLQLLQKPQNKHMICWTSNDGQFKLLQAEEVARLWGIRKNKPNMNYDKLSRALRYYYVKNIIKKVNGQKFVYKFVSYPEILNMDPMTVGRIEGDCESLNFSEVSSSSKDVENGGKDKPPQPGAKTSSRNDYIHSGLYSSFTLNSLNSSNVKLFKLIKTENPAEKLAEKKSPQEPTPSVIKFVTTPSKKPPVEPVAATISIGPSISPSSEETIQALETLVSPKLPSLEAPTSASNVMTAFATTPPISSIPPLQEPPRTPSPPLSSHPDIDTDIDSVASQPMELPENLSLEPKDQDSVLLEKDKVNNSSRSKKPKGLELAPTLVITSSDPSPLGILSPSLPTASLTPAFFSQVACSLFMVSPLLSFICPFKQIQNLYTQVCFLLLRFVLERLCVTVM
The following applies: protein: recombinant; tags: N-terminal GST; dsDNA, one strand shown. The method, boiled down: as §1

Assay [7] concerns the target T4, ETV2 (Homo sapiens, UniProt O00321 1-342).
T4 sequence: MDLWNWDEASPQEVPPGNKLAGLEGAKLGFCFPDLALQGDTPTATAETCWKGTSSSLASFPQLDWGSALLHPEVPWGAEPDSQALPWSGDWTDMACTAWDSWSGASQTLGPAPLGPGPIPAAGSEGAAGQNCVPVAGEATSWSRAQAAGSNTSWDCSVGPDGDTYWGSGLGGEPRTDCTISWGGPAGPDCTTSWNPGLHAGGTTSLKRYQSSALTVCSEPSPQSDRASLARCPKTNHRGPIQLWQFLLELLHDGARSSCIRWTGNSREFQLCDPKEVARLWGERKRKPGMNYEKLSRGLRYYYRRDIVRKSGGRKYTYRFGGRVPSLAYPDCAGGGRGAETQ
The following applies: protein: recombinant; tags: N-terminal GST; dsDNA, one strand shown. Summed up: as §1

Assay [8] deals with T5, ELF3 (Homo sapiens, UniProt P78545 1-371).
T5 sequence: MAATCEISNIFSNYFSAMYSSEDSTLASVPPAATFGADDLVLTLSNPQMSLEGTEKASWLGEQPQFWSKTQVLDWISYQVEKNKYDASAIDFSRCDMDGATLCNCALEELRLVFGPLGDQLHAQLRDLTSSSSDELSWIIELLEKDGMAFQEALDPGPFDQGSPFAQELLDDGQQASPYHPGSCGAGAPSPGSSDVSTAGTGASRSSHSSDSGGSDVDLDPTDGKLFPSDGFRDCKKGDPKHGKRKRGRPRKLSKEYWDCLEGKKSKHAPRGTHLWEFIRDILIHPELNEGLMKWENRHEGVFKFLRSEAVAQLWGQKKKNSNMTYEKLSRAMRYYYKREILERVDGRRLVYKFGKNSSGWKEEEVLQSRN
The following applies: protein: recombinant; tags: N-terminal GST; dsDNA, one strand shown. The method, boiled down:
as §1

Assay [9] concerns the target CRX (Homo sapiens, UniProt O43186 1-299). Conditions: protein: recombinant; tags: N-terminal GST; dsDNA, one strand shown. The method, boiled down: as §1
The target in assay [10] is ETV1 (Homo sapiens, UniProt P50549 1-477). Conditions: protein: recombinant; tags: N-terminal GST; dsDNA, one strand shown. The method, boiled down:
as §1

For assay [11], the target named is T6, ERF (Homo sapiens, UniProt P50548 1-548).
T6 sequence: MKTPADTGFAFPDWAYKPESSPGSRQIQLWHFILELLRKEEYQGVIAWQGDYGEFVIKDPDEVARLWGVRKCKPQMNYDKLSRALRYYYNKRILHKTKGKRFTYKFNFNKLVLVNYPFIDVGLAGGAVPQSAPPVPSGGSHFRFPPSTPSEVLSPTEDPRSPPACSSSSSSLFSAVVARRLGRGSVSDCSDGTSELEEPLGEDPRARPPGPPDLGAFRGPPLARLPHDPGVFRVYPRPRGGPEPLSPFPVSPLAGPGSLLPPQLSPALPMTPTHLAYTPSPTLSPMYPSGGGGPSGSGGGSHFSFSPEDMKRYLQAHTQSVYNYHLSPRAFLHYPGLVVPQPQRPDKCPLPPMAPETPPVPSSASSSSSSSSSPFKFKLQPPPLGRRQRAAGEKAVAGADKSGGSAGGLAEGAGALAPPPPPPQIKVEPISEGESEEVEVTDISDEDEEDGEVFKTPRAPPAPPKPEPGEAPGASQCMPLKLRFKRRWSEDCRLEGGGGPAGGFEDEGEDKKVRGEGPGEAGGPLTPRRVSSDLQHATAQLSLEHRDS
The following applies: protein: recombinant; tags: N-terminal GST; dsDNA, one strand shown. Summed up: as §1

The target of assay [12] is T7, ETV3L (Homo sapiens, UniProt Q6ZN32 1-361).
T7 sequence: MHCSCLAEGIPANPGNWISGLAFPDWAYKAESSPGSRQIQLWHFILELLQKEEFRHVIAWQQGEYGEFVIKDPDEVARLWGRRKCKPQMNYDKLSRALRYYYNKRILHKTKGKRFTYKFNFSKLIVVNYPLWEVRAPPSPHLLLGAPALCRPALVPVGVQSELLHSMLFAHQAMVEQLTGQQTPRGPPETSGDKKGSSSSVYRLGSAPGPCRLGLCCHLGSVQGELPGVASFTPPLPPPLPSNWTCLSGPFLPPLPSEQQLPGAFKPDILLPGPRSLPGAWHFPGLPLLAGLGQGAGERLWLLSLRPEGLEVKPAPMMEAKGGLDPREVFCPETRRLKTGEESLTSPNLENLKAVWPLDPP
Conditions: protein: recombinant; tags: N-terminal GST; dsDNA, one strand shown. The method, boiled down: as §1

For assay [13], the target named is T8, ETS2 (Homo sapiens, UniProt P15036 1-469).
T8 sequence: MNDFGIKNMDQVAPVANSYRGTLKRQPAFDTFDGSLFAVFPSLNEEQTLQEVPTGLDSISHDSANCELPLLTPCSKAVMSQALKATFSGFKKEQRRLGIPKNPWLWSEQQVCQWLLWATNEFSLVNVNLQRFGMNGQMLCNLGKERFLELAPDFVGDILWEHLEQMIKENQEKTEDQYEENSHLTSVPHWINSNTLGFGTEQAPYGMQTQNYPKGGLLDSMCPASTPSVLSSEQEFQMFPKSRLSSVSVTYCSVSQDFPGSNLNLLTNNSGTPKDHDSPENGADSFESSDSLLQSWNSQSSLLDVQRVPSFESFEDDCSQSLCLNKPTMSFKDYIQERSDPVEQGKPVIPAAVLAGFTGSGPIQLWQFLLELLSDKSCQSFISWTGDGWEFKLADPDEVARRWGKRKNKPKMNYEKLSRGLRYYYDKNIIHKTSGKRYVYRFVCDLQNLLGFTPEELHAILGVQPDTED
The following applies: protein: recombinant; tags: N-terminal GST; dsDNA, one strand shown. Summed up:
as §1

Assay [14] concerns the target T9, SPDEF (Homo sapiens, UniProt O95238 1-335).
T9 sequence: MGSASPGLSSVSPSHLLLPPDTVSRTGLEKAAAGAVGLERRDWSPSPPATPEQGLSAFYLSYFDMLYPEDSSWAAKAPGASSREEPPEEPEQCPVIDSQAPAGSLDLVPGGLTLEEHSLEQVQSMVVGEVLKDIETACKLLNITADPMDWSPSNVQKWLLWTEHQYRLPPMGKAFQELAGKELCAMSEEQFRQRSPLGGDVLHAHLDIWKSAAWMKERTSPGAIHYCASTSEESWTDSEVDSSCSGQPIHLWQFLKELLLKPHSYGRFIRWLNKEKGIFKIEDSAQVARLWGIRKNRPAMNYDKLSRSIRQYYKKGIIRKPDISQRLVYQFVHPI
The following applies: protein: recombinant; tags: N-terminal GST; dsDNA, one strand shown. The method, boiled down:
as §1

The target of assay [15] is T10, ETV7 (Homo sapiens, UniProt Q9Y603 1-341).
T10 sequence: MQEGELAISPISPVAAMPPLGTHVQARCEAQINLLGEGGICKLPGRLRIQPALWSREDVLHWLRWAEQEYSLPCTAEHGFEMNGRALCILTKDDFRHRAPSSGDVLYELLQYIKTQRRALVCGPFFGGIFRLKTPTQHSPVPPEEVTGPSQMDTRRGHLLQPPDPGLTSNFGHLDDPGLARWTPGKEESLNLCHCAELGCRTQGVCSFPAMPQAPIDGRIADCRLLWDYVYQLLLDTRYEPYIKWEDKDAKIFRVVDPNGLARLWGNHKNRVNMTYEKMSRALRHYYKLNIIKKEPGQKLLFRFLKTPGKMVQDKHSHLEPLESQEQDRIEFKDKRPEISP
The following applies: protein: recombinant; tags: N-terminal GST; dsDNA, one strand shown. The method, boiled down:
as §1

Assay [16] deals with T11, ELF5 (Homo sapiens, UniProt Q9UKW6-2 1-255).
T11 sequence: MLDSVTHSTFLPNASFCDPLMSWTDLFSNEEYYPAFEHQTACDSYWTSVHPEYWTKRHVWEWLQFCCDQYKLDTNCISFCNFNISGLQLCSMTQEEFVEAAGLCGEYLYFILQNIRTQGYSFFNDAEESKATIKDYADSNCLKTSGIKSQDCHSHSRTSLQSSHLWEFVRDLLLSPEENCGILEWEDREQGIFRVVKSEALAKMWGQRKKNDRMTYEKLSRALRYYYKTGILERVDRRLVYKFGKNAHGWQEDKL
Conditions: protein: recombinant; tags: N-terminal GST; dsDNA, one strand shown. Summed up:
as §1

The target of assay [17] is T12, ETV3 (Homo sapiens, UniProt P41162-2 1-143).
T12 sequence: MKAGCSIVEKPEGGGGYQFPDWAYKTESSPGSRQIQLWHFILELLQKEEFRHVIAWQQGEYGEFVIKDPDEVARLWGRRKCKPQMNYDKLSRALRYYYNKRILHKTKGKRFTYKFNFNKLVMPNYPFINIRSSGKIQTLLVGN
The following applies: protein: recombinant; tags: N-terminal GST; dsDNA, one strand shown. Summed up:
as §1

For assay [18], the target named is ETV6 (Homo sapiens, UniProt P41212 1-452). The following applies: protein: recombinant; tags: N-terminal GST; dsDNA, one strand shown. The method, boiled down:
as §1

HSF1, sequence (Q00613 whole entry): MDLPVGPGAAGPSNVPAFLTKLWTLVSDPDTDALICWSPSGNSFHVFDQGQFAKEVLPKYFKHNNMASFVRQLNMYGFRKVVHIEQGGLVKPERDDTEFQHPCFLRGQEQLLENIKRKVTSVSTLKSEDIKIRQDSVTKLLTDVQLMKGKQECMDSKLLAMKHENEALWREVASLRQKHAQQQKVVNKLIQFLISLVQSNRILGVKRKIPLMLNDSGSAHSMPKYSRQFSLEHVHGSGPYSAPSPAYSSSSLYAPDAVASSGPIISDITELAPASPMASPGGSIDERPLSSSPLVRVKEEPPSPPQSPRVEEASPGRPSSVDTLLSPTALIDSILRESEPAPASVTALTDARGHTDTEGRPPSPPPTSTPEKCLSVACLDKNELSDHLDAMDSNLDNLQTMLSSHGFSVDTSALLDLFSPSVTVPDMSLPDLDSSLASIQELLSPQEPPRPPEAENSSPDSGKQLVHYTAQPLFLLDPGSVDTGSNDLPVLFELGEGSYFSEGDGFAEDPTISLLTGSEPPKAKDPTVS
ETV5, sequence (P41161 whole entry): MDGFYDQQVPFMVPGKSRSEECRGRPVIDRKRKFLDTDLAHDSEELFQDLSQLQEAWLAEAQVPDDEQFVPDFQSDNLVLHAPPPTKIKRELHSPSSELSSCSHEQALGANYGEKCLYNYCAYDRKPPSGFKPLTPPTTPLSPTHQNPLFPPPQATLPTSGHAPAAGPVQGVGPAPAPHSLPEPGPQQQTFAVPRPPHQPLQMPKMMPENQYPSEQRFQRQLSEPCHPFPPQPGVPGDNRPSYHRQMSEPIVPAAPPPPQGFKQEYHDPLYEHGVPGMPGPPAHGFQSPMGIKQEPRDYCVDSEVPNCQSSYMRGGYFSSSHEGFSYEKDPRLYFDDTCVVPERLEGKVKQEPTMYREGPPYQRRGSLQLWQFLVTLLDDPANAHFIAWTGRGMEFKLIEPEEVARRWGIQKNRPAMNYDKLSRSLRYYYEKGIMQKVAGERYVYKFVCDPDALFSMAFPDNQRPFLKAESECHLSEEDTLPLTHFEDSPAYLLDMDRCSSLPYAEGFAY
ETV6, sequence (P41212 whole entry): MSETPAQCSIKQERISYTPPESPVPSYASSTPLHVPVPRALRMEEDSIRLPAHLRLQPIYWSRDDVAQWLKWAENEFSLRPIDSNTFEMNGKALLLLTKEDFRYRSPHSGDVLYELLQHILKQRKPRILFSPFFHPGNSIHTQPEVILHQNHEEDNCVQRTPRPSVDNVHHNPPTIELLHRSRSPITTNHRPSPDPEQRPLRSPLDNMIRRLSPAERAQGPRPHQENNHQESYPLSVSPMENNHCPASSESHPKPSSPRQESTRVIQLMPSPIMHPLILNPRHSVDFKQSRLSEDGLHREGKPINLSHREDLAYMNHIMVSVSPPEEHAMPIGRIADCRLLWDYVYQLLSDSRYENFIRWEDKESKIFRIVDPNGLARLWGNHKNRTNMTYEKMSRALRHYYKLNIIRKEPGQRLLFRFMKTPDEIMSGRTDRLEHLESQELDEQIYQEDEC
ETV1, sequence (P50549 whole entry): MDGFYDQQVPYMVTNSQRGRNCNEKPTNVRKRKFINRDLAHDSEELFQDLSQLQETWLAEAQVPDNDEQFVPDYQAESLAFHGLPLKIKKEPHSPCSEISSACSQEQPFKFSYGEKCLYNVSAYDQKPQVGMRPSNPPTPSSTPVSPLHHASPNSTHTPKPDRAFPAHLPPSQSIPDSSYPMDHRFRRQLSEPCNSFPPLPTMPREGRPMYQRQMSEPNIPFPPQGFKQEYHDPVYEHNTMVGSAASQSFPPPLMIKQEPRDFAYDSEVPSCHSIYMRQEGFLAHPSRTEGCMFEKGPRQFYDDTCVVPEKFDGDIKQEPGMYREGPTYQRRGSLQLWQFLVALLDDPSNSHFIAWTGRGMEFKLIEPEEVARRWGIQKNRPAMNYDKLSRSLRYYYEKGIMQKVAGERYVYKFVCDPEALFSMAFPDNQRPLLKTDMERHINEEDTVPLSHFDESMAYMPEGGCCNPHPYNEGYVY
CRX, sequence (O43186 whole entry): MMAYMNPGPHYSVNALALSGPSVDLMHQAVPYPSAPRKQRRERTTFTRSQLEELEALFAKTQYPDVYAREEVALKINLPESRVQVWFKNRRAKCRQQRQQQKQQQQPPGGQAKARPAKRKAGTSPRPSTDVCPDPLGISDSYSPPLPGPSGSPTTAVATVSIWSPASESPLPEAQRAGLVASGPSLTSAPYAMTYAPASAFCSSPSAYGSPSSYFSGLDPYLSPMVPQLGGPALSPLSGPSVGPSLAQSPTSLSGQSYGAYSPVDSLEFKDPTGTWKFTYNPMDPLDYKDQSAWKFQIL

As to GATCCT, the binding signal in assay [1] is 1.23 fold enrichment (6-mer frequency, TF over GST control); in assay [2], 1.27 fold enrichment (6-mer frequency, TF over GST control); in [3], 1.41 fold enrichment (6-mer frequency, TF over GST control); in [4] it was 1.21 fold enrichment (6-mer frequency, TF over GST control); in assay [5] it was 1.35 fold enrichment (6-mer frequency, TF over GST control); in assay [6], 1.24 fold enrichment (6-mer frequency, TF over GST control). Besides, the binding signal was 1.43 fold enrichment (6-mer frequency, TF over GST control) in assay [7]; 1.03 fold enrichment (6-mer frequency, TF over GST control) in assay [8]; 1.66 fold enrichment (6-mer frequency, TF over GST control) in [9]; 1.34 fold enrichment (6-mer frequency, TF over GST control) in assay [10]; 1.3 fold enrichment (6-mer frequency, TF over GST control) in [11]; 1.21 fold enrichment (6-mer frequency, TF over GST control) in [12]. The binding signal in assay [13] is 1.32 fold enrichment (6-mer frequency, TF over GST control); in assay [14] it was 1.84 fold enrichment (6-mer frequency, TF over GST control); in assay [15] it was 1.2 fold enrichment (6-mer frequency, TF over GST control); in assay [16] it was 1.29 fold enrichment (6-mer frequency, TF over GST control); in assay [17], 1.25 fold enrichment (6-mer frequency, TF over GST control); in assay [18], 1.28 fold enrichment (6-mer frequency, TF over GST control).
